# According to PubChem BioAssay AID651656 (NMMLSC, 2012):
# The source made the active and inactive calls.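 How the source made its calls: active means viability at the highest tested concentration below 50%; inactive means the rest.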
# Test: viability loss, K562-ABCB6 cells – cell-based, CellTiter-Glo luminescence, PowderSet01 powders, cytotoxicity control for ABCB6 inhibitor project, dose response (AID 651656)
# Conditions: 18 h; series mostly up to 100 µM; viability: at the top concentration
row,Structure (SMILES),viability
1,CC(=O)Nc1ccc(NC(=O)c2nc(S(=O)(=O)Cc3cccc(C)c3)ncc2Cl)cc1,63.3% (inactive)
2,CCOc1ccccc1NC(=O)c1nc(S(=O)(=O)Cc2cccc(C)c2)ncc1Cl,65.6% (inactive)
3,CCc1ccc(NC(=O)c2nc(S(=O)(=O)Cc3ccccc3)ncc2Cl)cc1,72.5% (inactive)
4,CC(=O)Nc1ccc(NC(=O)c2nc(S(=O)(=O)Cc3ccccc3)ncc2Cl)cc1,83.2% (inactive)
